Values without a mark were called inactive. Active and inactive are the calls of the source. Unless noted, no stated cut-off is given here; in the data, active means inhibition above about 28%; inactive means the rest.
Columns and labels:
[1] = StAR promoter reporter inhibitors, counter-screen for LRH-1 inverse agonist project, cell-based, luminescence, high throughput (AID 651611); settings: StAR promoter luciferase reporter counterscreen, at 3.6 µM, active compounds read high
[2] = target: Nuclear receptor subfamily 5 group A member 2 (Homo sapiens) (UniProt O00482); experiment: LRH-1 (NR5A2) inverse agonists, retest, confirmation, cell-based, luminescence (AID 651613; in the data active means inhibition above about 42%;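 further: HEK293T cells co-transfected with LRH-1 and StAR promoter luciferase reporter; 0% = vehicle wells and 100% = parental cells lacking receptor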); settings: cell-based LRH-1 luciferase reporter, inverse agonism; at 3.6 µM; active compounds read high
Chain of Nuclear receptor subfamily 5 group A member 2 (Homo sapiens) (O00482 whole entry, looked up): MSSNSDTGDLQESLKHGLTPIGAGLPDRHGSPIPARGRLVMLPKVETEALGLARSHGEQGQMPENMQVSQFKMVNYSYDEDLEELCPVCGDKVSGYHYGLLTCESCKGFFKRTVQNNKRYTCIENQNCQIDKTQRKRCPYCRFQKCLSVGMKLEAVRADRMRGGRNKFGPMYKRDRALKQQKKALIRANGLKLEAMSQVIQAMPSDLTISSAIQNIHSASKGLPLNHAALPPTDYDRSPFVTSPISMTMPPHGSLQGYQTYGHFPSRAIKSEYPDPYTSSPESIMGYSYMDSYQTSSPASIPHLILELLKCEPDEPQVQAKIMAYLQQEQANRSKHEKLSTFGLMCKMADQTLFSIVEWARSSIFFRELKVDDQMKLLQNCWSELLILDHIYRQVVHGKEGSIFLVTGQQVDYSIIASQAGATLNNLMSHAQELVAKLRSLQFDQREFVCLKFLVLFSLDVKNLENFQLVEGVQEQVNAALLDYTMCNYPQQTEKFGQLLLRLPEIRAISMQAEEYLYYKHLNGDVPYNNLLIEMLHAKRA

[3] = target: Steroidogenic factor 1 (Homo sapiens) (UniProt Q13285); experiment: SF1 (NR5A1) inverse agonists, counter-screen for LRH-1 inverse agonist project, cell-based, luminescence, high throughput (AID 651614; in the data active means inhibition above about 44%;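 further: cells cotransfected with StAR promoter reporter and SF1 expression vector; 0% = vehicle on cells with receptor and 100% = vehicle on cells lacking receptor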); settings: cell-based SF1 luciferase reporter, at 3.6 µM, active compounds read high
Chain of Steroidogenic factor 1 (Homo sapiens) (Q13285 whole entry, looked up, the tested form may be a part): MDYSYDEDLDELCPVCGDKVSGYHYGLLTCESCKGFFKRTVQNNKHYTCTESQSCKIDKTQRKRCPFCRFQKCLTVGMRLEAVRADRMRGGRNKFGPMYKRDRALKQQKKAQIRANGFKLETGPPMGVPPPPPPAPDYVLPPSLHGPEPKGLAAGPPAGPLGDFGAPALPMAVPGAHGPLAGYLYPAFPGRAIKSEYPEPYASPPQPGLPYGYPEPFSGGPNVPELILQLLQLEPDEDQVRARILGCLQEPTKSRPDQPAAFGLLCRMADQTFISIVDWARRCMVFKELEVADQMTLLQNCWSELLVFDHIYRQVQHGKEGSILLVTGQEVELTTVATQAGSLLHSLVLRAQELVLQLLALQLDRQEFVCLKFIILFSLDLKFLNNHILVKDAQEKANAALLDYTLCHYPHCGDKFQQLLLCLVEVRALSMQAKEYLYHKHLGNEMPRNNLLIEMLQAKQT

[4] = VP16 transactivation reporter inhibitors, counter-screen for LRH-1 inverse agonist project, cell-based, luminescence, high throughput (AID 651615; in the data active means inhibition above about 33%); settings: Gal4-VP16 luciferase reporter cells, at 3.6 µM, active compounds read high

SMILES | inhibition [1] | inhibition [2] | inhibition [3] | inhibition [4]
CN(C)c1ccc(C(=O)OCC(=O)Nc2ccc(N3CCOCC3)cc2)cc1 | -5.42% | 62% (active) | 55.8% (active) | -6.21%
Cn1c(=O)oc2cc(NC(=O)CCl)ccc21 | 51.8% (active) | 61.6% (active) | 71.3% (active) | -65.2%
CCOc1ccc(NC(=O)CSc2nc3cccnc3n2CCOC)cc1 | 21.3% | 64.4% (active) | 62.1% (active) | -10.9%
CCN(CC)C1Oc2cc3c(cc2C(c2cc(OC)c(OC)c(OC)c2)C1C)OCO3 (centres undefined) | 31.5% (active) | 18.4% | 29.8% | 25.9%
CCCc1nnc2n1N=C(c1ccc(OC)c(OC)c1)CS2 | 4.71% | 38.7% | 26.3% | -24.8%
O=C(CCl)Nc1ccccc1C(=O)c1ccccc1 | 1.14% | 48.4% (active) | 50% (active) | -2.6%
Cc1ccc[n+](CC(=O)Nc2ccc(Cl)c([N+](=O)[O-])c2)c1 | 9.69% | 47% (active) | 39.2% | 13.9%
Cc1ccc(-n2nc(C)c(NC(=O)CCl)c2C)cc1C | 57.9% (active) | 66.8% (active) | 66.8% (active) | -60.3%
Cc1cc(C)c(SCCc2ccncc2)c(C)c1 | 5.23% | 63.7% (active) | 57.5% (active) | 34.3% (active)
O=C(CSc1n[nH]c(-c2ccccc2)n1)Nc1ccc(F)cc1F | 5.84% | 58.4% (active) | 50.4% (active) | 3.19%
CCOc1ccccc1C(=O)Nc1cc2c(cc1N1CCCC1)n(CC)c(=O)n2CC | 52.6% (active) | 48.8% (active) | 53.5% (active) | 49.6% (active)
Cc1c(Cl)cccc1NC(=O)CNc1ccccc1F | -3.5% | 58.7% (active) | 40.6% | -6.92%
CCCN(CC(=O)Nc1ccccc1C)CC(=O)Nc1ccc(Br)cc1F | 8.48% | 58.6% (active) | 51.6% (active) | 1.69%
CCOc1ccc(CCNC(=O)COC(=O)c2ccc(F)c(S(=O)(=O)N3CCOCC3)c2)cc1OCC | 10.3% | 61.8% (active) | 61.6% (active) | -3.82%
C[C@@H]1CN([C@@H](C)CO)S(=O)(=O)c2ccc(-c3ccc(C#N)cc3)cc2O[C@@H]1CN(C)Cc1ccccn1 | 24.5% | 51.8% (active) | 48% (active) | -14.3%
Oc1[nH]c2ccc(Br)cc2c1N=NC(=S)N1CCOCC1 | 83.2% (active) | 93.8% (active) | 87.7% (active) | 55.5% (active)
COc1cc(-c2cc(C(=O)Nc3ccncc3)c3ccccc3n2)cc(OC)c1OC | 28.4% (active) | 40.9% | 40.5% | -10.9%
COc1ccc(CCNC(=O)CSc2nnc(CNC(=O)c3cccs3)o2)cc1OC | 4.32% | 56.7% (active) | 50% (active) | 1.47%
O=C(NCCN1C(=O)S/C(=C\c2ccc(OC(F)F)cc2)C1=O)c1cnccn1 | 44% (active) | 30.1% | 33.1% | 14.9%
COc1ccc(NC(=O)CN2C(=O)NC(C)(c3ccc(C)cc3)C2=O)c([N+](=O)[O-])c1 (centres undefined) | 9.06% | 56.2% (active) | 55.1% (active) | -9.49%
O=C(NCc1cccc(C(F)(F)F)c1)c1cccc(Cl)c1Cl | 7.41% | 46.9% (active) | 48% (active) | 11.8%
Cc1onc(-c2c(F)cccc2Cl)c1C(=O)Oc1ccccc1 | -12.8% | 41.9% (active) | 33.8% | 11.2%
COc1ccc(CCNC(=O)c2ccccc2NC(=O)CN2CCN(c3ccccc3O)CC2)cc1 | 33.3% (active) | 48% (active) | 50.4% (active) | -22.9%
COc1cc(-c2cc(NC=O)c3ncc(-c4ccc(C(C)=O)cc4)n3c2)ccc1O | 56.8% (active) | 64.4% (active) | 60.6% (active) | -49.1%
CCCC(=O)N1CCN(c2ccc(NC(=O)c3ccc([N+](=O)[O-])o3)cc2)CC1 | -1.48% | 52.9% (active) | 55.4% (active) | -18.4%
O=C(Nc1ccc([N+](=O)[O-])cc1)c1cccc([N+](=O)[O-])c1 | 8.52% | 65.6% (active) | 64.5% (active) | -15.3%

SMILES | inhibition [1] | inhibition [2] | inhibition [3] | inhibition [4]
Cc1c(C(=O)Nc2ccc(Cc3ccncc3)cc2)cccc1[N+](=O)[O-] | -10.9% | 56.2% (active) | 49.9% (active) | 19.6%
O=C(CSC1=NC2(CCCCCC2)N=C1c1ccccc1)Nc1ccc2c(c1)OCCO2 | 8.01% | 60.2% (active) | 62.2% (active) | 12.7%
COc1ccc(CNC(=O)c2cccc3c(-c4cnn(C)c4)coc23)cc1OC | 12.8% | 46.2% (active) | 46% (active) | 36.4% (active)
O=C(COC(=O)C1CCCCC1)NCCc1ccccc1 | 3.93% | 50.9% (active) | 41.5% | -5.95%
Cc1cc(C)nc(-n2nc(C)cc2Nc2ccccc2)n1 | 4.56% | 35.7% | 19.6% | 24%
O=C(c1ccccc1)c1ccc2nc(N3CCN(C(=O)c4ccco4)CC3)c3nncn3c2c1 | 3.94% | 43% (active) | 44.3% (active) | -14.2%
CC(=O)c1ccc(-c2c(C)cc3oc(=O)cc(-c4ccccc4)c3c2C)cc1 | -6.71% | 57% (active) | 52.6% (active) | -3.38%
CCOc1ccc(NC(=O)CSc2nccn(-c3ccc4c(c3)OCCO4)c2=O)cc1 | -5.61% | 55% (active) | 60.7% (active) | -10.1%
COc1ccc(C(=O)Nc2ccc(S(=O)(=O)N3CCc4ccccc43)cc2)cc1 | 29.2% (active) | 40.6% | 44.5% (active) | 44.7% (active)
COc1cc(-c2nc(C(=O)NCC3CCCO3)cc3c2[nH]c2ccccc23)cc(OC)c1OC (centres undefined) | 62.5% (active) | 49.6% (active) | 39.1% | 2.55%
COC(=O)c1ccc(NC(=O)COc2cccc(-n3cnnn3)c2)cc1 | -5.38% | 41.3% (active) | 32.5% | -9.98%
CCc1cc(=O)oc2c(C)c(OCC(=O)NC3CC(C)(C)NC(C)(C)C3)ccc12 | 4.17% | 56.7% (active) | 56.1% (active) | 3.79%
O=[N+]([O-])c1cnccc1Nc1cccc(F)c1 | 11.5% | 62.3% (active) | 55.1% (active) | 10%
Cc1cc(C)nc(N/N=C/c2ccc([N+](=O)[O-])o2)n1 | 8.46% | 57.7% (active) | 42.5% | -4.48%
CN1CCN(/N=C/c2nc(-c3cccc([N+](=O)[O-])c3)n3ccccc23)CC1 | -4.33% | 38.9% | 42.2% | 3.29%
Cc1ccccc1C(=O)N1CCN(c2ccc(NC(=O)c3ccc([N+](=O)[O-])o3)cc2)CC1 | 25.2% | 64.4% (active) | 69.1% (active) | 2.37%
CCN1CCN(c2ccc(S(=O)(=O)N3CCCCC3)cc2NC(=O)/C=C/c2ccc([N+](=O)[O-])cc2)CC1 | 0.06% | 61.8% (active) | 49.4% (active) | 3.5%
Cc1c(C(=O)NC(C)c2ccncc2)oc2ccccc12 (centres undefined) | -19.6% | 44.2% (active) | 42.9% (active) | -7.87%
Cc1ccc(SCC(=O)Nc2ccc(N3CCOCC3)cc2)cc1C | -0.13% | 51.6% (active) | 47.2% (active) | -10.5%
COc1ccc(NC(=O)CSc2sc3c(O)cc(=O)[nH]c3c2C#N)c(OC)c1 | 1.46% | 48.8% (active) | 47.3% (active) | 2.48%
C#CCN(C[C@@H]1[C@@H](OC(=O)NCc2ccc(OC)c(OC)c2)[C@@H](OC(=O)NCc2ccc(OC)c(OC)c2)CN(C(=O)OC(C)C)N1C(=O)OC(C)C)S(=O)(=O)c1ccc(C)cc1 | 1.68% | 35.2% | 30.1% | 10.3%
O=C(NCc1cccnc1)c1cccn2c(=O)c3sccc3nc12 | 17.9% | 34.3% | 31.3% | 1.7%
O=C(Nc1ccc(N2CCOCC2)c(Cl)c1)c1ccc([N+](=O)[O-])o1 | -80.2% | 9.33% | 35.9% | -84.8%
CCC(c1nnnn1-c1c(C)cccc1C)N1CCN(c2ccc(C(F)(F)F)cc2[N+](=O)[O-])CC1 (centres undefined) | 7.27% | 18.6% | 5.25% | 10%
O=C(Nc1cccnc1)c1ccc([N+](=O)[O-])s1 | 25.4% | 43.8% (active) | 51% (active) | 11.1%
